# The list is not random: actives were taken first. Their share in the collection is about 9.4%.
# HTT cytoprotect: protects HTT-Q103 PC12 cells, measured by ATP; 230,000 compounds, 0.14% hits; Potency, µM (top dose mostly 56.4 µM), hits mostly activators; PC12 HTT-Q103 induced, cytoprotection, ATP luminescence, 40 h; also: nearly all actives have a fitted effect of over 45% in size
#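 Stable PC12 Q103-GFP cells in serum-supplemented, phenol red-free DMEM; induction by tebufenozide at 100 nM final; compound dose series; cell viability quantified luminescently from ATP.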
# HPGD block: inhibitors of human 15-hydroxyprostaglandin dehydrogenase (HPGD); purified HPGD, NADH fluorescence kinetic, PGE2 substrate; Potency, µM, actives largely listed as inhibitors; 150,000 compounds, 4.3% hits; AID 894; active = well fitted inhibition curve with a large enough effect, not every such curve was filed as active; inconclusive = small, poorly fitted or top-dose-only effect, or another doubt; inactive = no such curve, though single readings can be large or run the other way
# Target sequence (P15428 whole entry, looked up): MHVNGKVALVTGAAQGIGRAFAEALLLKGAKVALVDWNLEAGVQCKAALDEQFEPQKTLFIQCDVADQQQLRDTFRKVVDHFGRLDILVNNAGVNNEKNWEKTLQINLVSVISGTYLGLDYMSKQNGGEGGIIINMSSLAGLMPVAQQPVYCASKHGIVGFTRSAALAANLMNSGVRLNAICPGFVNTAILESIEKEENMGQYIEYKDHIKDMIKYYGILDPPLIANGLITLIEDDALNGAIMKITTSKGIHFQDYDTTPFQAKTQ
#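 20 nM HPGD preincubated 15 min at room temperature with compound in 50 mM Tris-HCl pH 8, 0.01% Tween 20. Started with 1 mM NAD+ and 30 uM prostaglandin E2; NADH fluorescence (360/450 nm) read 5 times over 30-s intervals, last minus first.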
# HTT aggregate: reduces HttQ103-GFP aggregates in PC12 cells; Potency, µM (titrated, usually from 46.1 µM), most hits filed as inhibitors; PC12 HttQ103-GFP aggregates, Acumen cytometry, 40 h; 220,000 compounds, 1.1% hits; also: nearly all actives have a fitted effect of over 60% in size
#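 Ecdysone-promoter PC12 model expressing HTT exon 1 Q103 fused to GFP, induced by tebufenozide at 100 nM final. Compounds titrated; aggregates sized 1–25 µm scored on a 488 nm laser cytometer.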
# ALDH1A1 inh: ALDH1A1 (human) enzyme inhibition. Potency, µM (series often up to 75.3 µM), most hits filed as inhibitors. 220,000 compounds, 7.3% hits. Purified ALDH1A1, NADH fluorescence, propionaldehyde substrate; active = well fitted inhibition curve with a large enough effect, not every such curve was filed as active; inconclusive = small, poorly fitted or top-dose-only effect, or another doubt; inactive = no such curve, though single readings can be large or run the other way
# IMPase Li cell: IMPase inhibition in cells with lithium potentiation. Potency, µM (top dose mostly 59.4 µM), usual class: inhibitors. 210,000 compounds, 0.35% hits. CHO-M1 cells, IP1 TR-FRET (IP-One), carbachol + lithium;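 also: IP1 builds up when IMPase is blocked and the TR-FRET signal falls; nearly all actives have a fitted effect of over 50% in size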
#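 CHO cells stably expressing M1 receptor (2000/well, cultured 16–30 h) treated 30 min at 37C with compound plus low lithium. Cytosolic IP1 by TR-FRET (665/620 ratio and 620 channel) after 10 min lysis; AC50 by Hill fit.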
# IMPase cell inh: membrane-permeable compound that blocks inositol monophosphatase | inhibition (IP1 accumulation), % at 46.1 µM | CHO-M1 cells, IP1 accumulation, HTRF TR-FRET ratio | 120,000 tested, under 10 active | P97697 | AID 901; active = well fitted curve in the direction sought with a large enough effect in the signal ratio, not every such curve was filed as active; inconclusive = small, poorly fitted or top-dose-only effect, or a change in a side signal; inactive = no such curve, though single readings can be large or run the other way; the % refers to the signal ratio;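 also: cells stimulated with carbachol in lithium chloride buffer; higher means more IMPase inhibition seen as more IP1 and lower FRET ratio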
# Target sequence (P97697 whole entry, looked up): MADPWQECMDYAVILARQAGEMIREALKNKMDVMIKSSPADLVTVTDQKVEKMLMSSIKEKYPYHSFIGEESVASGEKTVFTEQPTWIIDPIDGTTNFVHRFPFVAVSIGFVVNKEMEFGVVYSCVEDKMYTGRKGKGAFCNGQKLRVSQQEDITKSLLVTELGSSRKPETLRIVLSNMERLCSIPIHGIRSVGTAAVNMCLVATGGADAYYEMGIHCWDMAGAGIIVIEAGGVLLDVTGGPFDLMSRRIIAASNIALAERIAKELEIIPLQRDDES
#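 Measured: the HTRF emission ratio (665/620 nm) plus the 620 nm donor channel, each fitted to the Hill equation to give AC50. Cells were CHO-M1 given compounds up to 46 uM and a 30 min carbachol stimulation at 37C.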
# Numbers stand for hits; - = inactive; ? = inconclusive; . = no result shown; ! = not active in a repeat; [ ] = another dose, or the depositor's remark. Unless noted, calls follow the shape of the dose curve; as a rule, active = well fitted curve in the direction sought with a large enough effect; inconclusive = small, poorly fitted or top-dose-only effect, or another doubt; inactive = no such curve, though single readings can be large; an effect the other way counts as inactive or inconclusive.
SMILES,HTT cytoprotect,HPGD block,HTT aggregate,ALDH1A1 inh,IMPase Li cell,IMPase cell inh
CN(C)c1ccc(C=C2C(=O)OC(C)(C)OC2=O)cc1,-,.,-,0.794µM,-,.
CCN1C(=O)C(NC(C)=O)c2cc(Br)ccc21 (centres undefined),-,-,-,?,-,-
CCN(CC)c1ccc(C(=O)OCC(=O)Nc2cccc(S(=O)(=O)NC3=NCCCCC3)c2)cc1,-[10 µM],28.2µM,-,?,-,.
O=C(CSc1ccc2c(c1)OCCO2)NCc1ccccc1,-,.,-,-,-,.
CN1CCS/C1=C/C=C1\SC(=S)N(CC(=O)O)C1=O,-[10 µM],.,-[9.22 µM],11.2µM,-,.
O=C(/C=C/c1ccco1)NCc1ccc2c(c1)OCO2,-,.,-,20µM,-,.
Nc1nc(N)nc(-c2cc(Cl)ccc2Cl)n1,7.94µM,.,-,.,.,.
CN1C(C(=O)Nc2ccccn2)C(=O)c2sc(Cl)cc2S1(=O)=O (centres undefined),?,.,-,.,.,.
Cc1ccc(C2NC(=S)NC3=C2C(=O)CC(C)(C)C3)cc1 (centres undefined),-[10 µM],-,-,0.79µM,-,-
Cc1ccc(N2CCN(C(=O)c3cc4cc5ccc(C)cc5nc4s3)CC2C)cc1 (centres undefined),.,.,.,.,.,-
COc1cccc(-n2nnc3c(=O)n(CC(=O)N4CCC(Cc5ccccc5)CC4)cnc32)c1,-,-,-,2µM,-,-
CCOC(=O)C1CCCN(CCC(=O)Nc2cccc(C)c2)C1 (centres undefined),-[10 µM],.,-[9.22 µM],-,-,-
Cc1cccc(NC(=S)NNC(=O)c2cccc([N+](=O)[O-])c2)c1,-[10 µM],.,-[9.22 µM],.,.,.
O=C(/C=C/c1ccco1)NC(=S)Nc1ccc(Cl)cn1,-,-,?,10µM,-,-
CC(C)[C@H](N=Cc1ccccc1O)C(=O)O,-[10 µM],-,.,-[13.5 µM],-,.
CC(C)c1ccc(O)c(O)c(=O)c1 (tested in a mixture with another compound),-[10 µM],-,.,-[13.5 µM],-,.
Cc1cccc(NC(=O)CSc2nnc3scc(-c4ccccc4)n23)c1,.,.,.,.,.,-
O=C(NC(=S)Nc1ccc(Oc2ccccc2)cc1)c1ccc(Cl)cc1,?,-,?,14µM,-,-
Cc1cc(C)cc(C(=O)NC(=S)Nc2ccc3c(c2)OCCO3)c1,-[10 µM],.,-,12.6µM,.,-
O=C(CCCOc1ccc(Cl)cc1)NCC1CCCO1 (centres undefined),-,14.1µM,-,?,-,-
C=C1CCC(C2CC(=O)OC2=O)C(=O)CCC2C1CC2(C)C (centres undefined),.,-,.,-,-,.
CCOC(=O)N1CCN(CC(=O)Nc2ccc(Oc3ccccc3)cc2)CC1,-,-,-,25.1µM,-,-
Nc1nn(-c2ccccc2)c(N)c1N=Nc1ccccc1,-[10 µM],-,-,-,-,.
Cc1ccc2c(c1)C(=O)OC(C(=O)Nc1ncc(Cc3ccc(C(C)C)cc3)s1)C2 (centres undefined),.,.,.,.,.,-
COCc1cc(=O)[nH]c2cc(NC(=O)C(C)(C)CCl)c(C)cc12,-[10 µM],-,-,?,-,-[1.84 µM]
SMILES,HTT cytoprotect,HPGD block,HTT aggregate,ALDH1A1 inh,IMPase Li cell,IMPase cell inh
COc1ccc(C(=O)/C=C/C(=O)N(CC(=O)NCCC(C)C)Cc2cccs2)c(O)c1,-[10 µM],.,-[9.22 µM],?,-,.
CC(C)CCn1c(N)c(S(=O)(=O)c2cccs2)c2nc3ccccc3nc21,-[0.074 µM],?,11µM,?,-,-
Cc1ccc(/C=C2/NC(=O)N(Cc3ccccc3F)C2=O)o1,-[10 µM],-,?,16µM,-,-
CN1CC[C@@]2(CCCN(S(=O)(=O)c3ccccc3)C2)C1,?,-,.,-,-,.
O=C(OC(C(=O)Nc1ccc(Cl)cc1C(F)(F)F)c1ccccc1)c1c(Cl)cccc1Cl (centres undefined),-[10 µM],-,-,3.2µM,-,.
Cc1ccc(S(=O)(=O)O[C@H]2CC(C(C)(C)C)CC[C@@H]2c2ccccc2)cc1 (some centres undefined),.,-,.,-[13.5 µM],-,.
N=C(N)SCc1nc(-c2ccc(Cl)cc2)no1,-[10 µM],-,.,-[13.5 µM],-,.
CCn1c(C)cc(/C=C2\NC(=O)N(Cc3ccccc3)C2=O)c1C,-,-,-,8.91µM,-,-
O=C(O)CCC(=O)N1CCN(c2nc(-c3ccccc3Cl)c3cc(Br)ccc3n2)CC1,-,-,?,?,14.1µM,?
CC(=O)NCCNc1ncncc1-c1ccccc1C,-,.,.,-,-,.
Cc1ccc(NC(=O)c2cc(N3C(=O)C=CC3=O)ccc2N2CCOCC2)cc1,-[10 µM],.,-[9.22 µM],0.355µM,-,.
CC1(C)CC(=O)C(N=Nc2cc3c(cc2[N+](=O)[O-])OCCO3)=C(O)C1,-[10 µM],.,-,0.562µM,-,.
NC(=S)NNc1cc(Cl)cc(Cl)c1,?,-,-,2µM,-,-
CCn1cc(C(=O)NCc2ccco2)c(=O)c2cc(S(=O)(=O)N3CCc4ccccc4C3)ccc21,-[0.074 µM],-,-,20µM,-,?
Cc1ccc(-c2nnc3ccc(SCC(=O)NCc4ccco4)nn23)cc1,-[10 µM],-,-,-,-,-
COc1cccc(C2CC(=O)N3CN(c4ccccc4F)CSC3=C2C#N)c1 (centres undefined),-,?,-,25µM,-,-
COc1cc(/C=N/NC(=O)c2cccnc2)ccc1OS(=O)(=O)c1ccc(F)cc1,-[10 µM],-,-,-,-,-
O=S(=O)(Nc1ccc(Cc2ccncc2)cc1)c1cccs1,-,28µM,-,-,-,-
COc1ccc(-c2c[n+]3c(n2-c2ccccc2)CCCCC3)cc1,-[10 µM],-,?,-,-,-
CC(C)C(c1nnnn1Cc1ccc(F)cc1)N1CCN(c2ccc(O)cc2)CC1 (centres undefined),-[10 µM],.,-[9.22 µM],4µM,-,.
CCOC(=O)N/N=C1/C[C@@H](O)[C@@H](O)[C@@H]2[C@@H]3C(=O)N(C4CCCCC4)C(=O)[C@H]3CC[C@H]12,-[10 µM],.,.,-[13.5 µM],.,.
CN(Cc1ccco1)c1ccnc(-c2ccoc2)n1,-,-,.,?,-,.
S=C(NCc1cccnc1)Nc1ccc(Cl)c(Cl)c1,-[10 µM],14.1µM,?,?,-,-
CCN(CC)C(=O)Cn1c(=O)n(Cc2ccc(C(=O)NCCCOC)cc2)c(=O)c2ccccc21,.,.,.,.,.,-
CC(C)C[C@@H](CC(=O)N[C@H](CC(=O)N[C@@H]1CCNC[C@H]1C(=O)N[C@H](CC(=O)N[C@@H](CCC(=O)O)CC(=O)O)Cc1c[nH]c2ccccc12)C(C)C)NC(=O)[C@@H]1CCCC[C@H]1N,-[1.9 µM],-,.,-,-,.
CCC(Oc1ccccc1)C(=O)Nc1cc(C)on1 (centres undefined),-[10 µM],-,-,-,-,-
CCC(=O)N=c1n(C)c2ccccc2n1CCOc1ccccc1,.,-,-,5µM,-,.
